According to PubChem BioAssay AID1159580 (chemical genetic matrix, 2015):
Several values for one entry are separate records, joined by “and”; a condition that tells them apart may be missing. Identical values can stand only once. About 2,000 (36%) of roughly 5,500 compounds were called active. Inconclusive results (about 18%) are left out. No stated cut-off is given here; in the data, active means normalized growth mostly below about 0.91 (no sharp cut-off); inconclusive means no clear call, values can overlap the other calls; inactive means mostly above about 0.92. This is one part of the list.

Test: chemical genetic growth profiling, strain panel (AID 1159580);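 further: tested at 20 µM; growth read once vehicle control cultures reached saturation at 30 °C; 1 = growth at the plate median or of vehicle wells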
Conditions: S. cerevisiae deletion strains, growth OD

Measured: normalized growth

CC(=O)Nc1ccc(O)cc1
inactive: locus YAL021C, strain ccr4, stronger effect = lower value 1.02 | locus YAL026C, strain drs2, stronger effect = lower value 1.02 | locus YAL030W, strain snc1, stronger effect = lower value 1.02 | locus YBL061C, strain skt5, stronger effect = lower value 1.02 | locus YBR009C, strain hhf1, stronger effect = lower value 1.01 | locus YBR021W, strain FUR4, stronger effect = lower value 1.09 | locus YBR023C, strain chs3, stronger effect = lower value 1.02 | locus YBR171W, strain sec66, stronger effect = lower value 1.02 | locus YBR229C, strain ROT2, stronger effect = lower value 0.985 | locus YBR231C, strain swc5, stronger effect = lower value 1.02 | locus YBR279W, strain paf1, stronger effect = lower value 1 | locus YCL011C, strain gbp2, stronger effect = lower value 1.01 | locus YCL016C, strain dcc1, stronger effect = lower value 1.01 | locus YCL029C, strain bik1, stronger effect = lower value 0.979 | locus YCL069W, strain vba3, stronger effect = lower value 1.01 | locus YCR088W, strain abp1, stronger effect = lower value 1.01 | locus YDL005C, strain med2, stronger effect = lower value 1.02 | locus YDL035C, strain GPR1, stronger effect = lower value 0.984 | locus YDL040C, strain nat1, stronger effect = lower value 1.01 | locus YDL074C, strain BRE1, stronger effect = lower value 1.05 | locus YDL101C, strain DUN1, stronger effect = lower value 1.01 | locus YDL134C, strain PPH21, stronger effect = lower value 0.985 | locus YDL185W, strain tfp1, stronger effect = lower value 0.935 | locus YDL192W, strain arf1, stronger effect = lower value 0.981 | locus YDR001C, strain nth1, stronger effect = lower value 1.02 | locus YDR069C, strain doa4, stronger effect = lower value 1.02 | locus YDR101C, strain arx1, stronger effect = lower value 0.988 | locus YDR137W, strain rgp1, stronger effect = lower value 1.01 | locus YDR159W, strain sac3, stronger effect = lower value 1.01 | locus YDR162C, strain NBP2, stronger effect = lower value 0.951 | locus YDR195W, strain ref2 1.01 | locus YDR297W, strain sur2, stronger effect = lower value 1.02 | locus YDR318W, strain mcm21, stronger effect = lower value 0.973 | locus YDR334W, strain swr1, stronger effect = lower value 1.02 | locus YDR335W, strain msn5, stronger effect = lower value 1.01 | locus YDR388W, stronger effect = lower value 0.988 | locus YDR392W, strain spt3, stronger effect = lower value 0.993 | locus YDR502C, strain sam2, stronger effect = lower value 1 | locus YEL003W, strain gim4, stronger effect = lower value 1.03 | locus YEL037C, strain rad23, stronger effect = lower value 1.02 | locus YEL061C, strain CIN8 (second series), stronger effect = lower value 1.01 | locus YEL061C, strain CIN8, stronger effect = lower value 0.971 | locus YER015W, strain faa2, stronger effect = lower value 1 | locus YER016W, strain bim1, stronger effect = lower value 0.987 | locus YER110C, stronger effect = lower value 0.992 | locus YER111C, strain swi4, stronger effect = lower value 1.01 | locus YER155C, strain BEM2 (second series), stronger effect = lower value 1.02 | locus YER155C, strain BEM2, stronger effect = lower value 0.978 | locus YER167W, strain BCK2, stronger effect = lower value 0.991 | locus YFR010W, strain ubp6, stronger effect = lower value 1.01 | locus YGL078C, strain dbp3, stronger effect = lower value 0.936 | locus YGL086W, strain mad1, stronger effect = lower value 0.987 | locus YGL167C, strain pmr1, stronger effect = lower value 1.03 | locus YGL173C, strain kem1, stronger effect = lower value 1.02 | locus YGL227W, strain vid30, stronger effect = lower value 1.02 | locus YGL240W, strain doc1, stronger effect = lower value 1.01 | locus YGL248W, strain PDE1, stronger effect = lower value 0.982 | locus YGL253W, strain hxk2, stronger effect = lower value 1.01 | locus YGR135W, strain pre9, stronger effect = lower value 0.996 | locus YGR229C, strain SMI1, stronger effect = lower value 0.972 | locus YGR252W, strain gcn5, stronger effect = lower value 1.16 | locus YHR013C, strain ard1, stronger effect = lower value 1.02 | locus YHR027C, strain rpn1, stronger effect = lower value 1.01 | locus YHR030C, strain SLT2, stronger effect = lower value 0.985 and 0.986 | locus YHR079C, strain IRE1 (second series), stronger effect = lower value 0.987 | locus YHR079C, strain IRE1, stronger effect = lower value 0.986 | locus YHR094C, strain hxt1, stronger effect = lower value 0.979 | locus YHR129C, strain ARP1, stronger effect = lower value 0.977 | locus YHR142W, strain chs7, stronger effect = lower value 1.01 | locus YHR200W, strain rpn10, stronger effect = lower value 0.983 | locus YIL066C, strain RNR3, stronger effect = lower value 0.977 | locus YIL073C, strain SPO22, stronger effect = lower value 1.04 | locus YIL125W, strain kgd1, stronger effect = lower value 0.944 | locus YIR030C, strain dcg1, stronger effect = lower value 0.977 | locus YJL092W, strain hpr5, stronger effect = lower value 1 | locus YJL095W, strain BCK1 (second series), stronger effect = lower value 1.02 | locus YJL095W, strain BCK1, stronger effect = lower value 1 and 0.986 | locus YJL115W, strain asf1, stronger effect = lower value 1.02 | locus YJL129C, strain trk1, stronger effect = lower value 1.01 | locus YJL134W, strain LCB3, stronger effect = lower value 0.981 | locus YJL154C, strain vps35, stronger effect = lower value 1.01 | locus YJL164C, strain tpk1, stronger effect = lower value 0.997 | locus YJL166W, strain qcr8, stronger effect = lower value 1 | locus YJL168C, strain set2, stronger effect = lower value 0.975 | locus YJL187C, strain SWE1 (second series), stronger effect = lower value 1.01 | locus YJR043C, strain POL32, stronger effect = lower value 0.978 | locus YJR066W, strain TOR1, stronger effect = lower value 0.99
